HSF1 inhib: HSF1 inhibition | AID 2098 | 300,000 compounds, 0.77% hits | activity change, negative = inhibition, % at 7.5 µM (by protocol) | NIH3T3-HGL HSE-luciferase, MG132-induced, luminescence 8 h; stronger effect = lower value;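 active means more than half of replicate wells show activity change below -50%, luminescence cut by over half; inconclusive means some wells, but at most half, below -50%; inactive means no replicate well below -50%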;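 further: luciferase reports HSF-1 transcriptional activity via heat shock element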
MITF act: increases MITF-driven TRPM1 promoter luciferase signal; SK-MEL-5 TRPM1-promoter luciferase, 24 h; % of positive control, neutral wells = 0; activation, % at 12.5 µM; 300,000 compounds, 0.75% hits;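 active means mean activation of at least 80% with every replicate also reaching 80%; inconclusive means mean reaches 80% but some replicate falls short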
SMARCA2 act: activators of SMARCA2 function; MG213 cells, MMTV-luciferase reporter, dexamethasone, overnight; activation, % at 9.1 µM; 370,000 compounds, 1% hits; AID 652017; in the data active means activation above about 7.8%
Wnt bcat act: Wnt/beta-catenin pathway activation; Wnt/beta-catenin reporter cell assay, activator, plate reader; activation, % at 9.35 µM; 300,000 compounds, 1.2% hits; in the data active means activation above about 30%, passing the limit was not always enough; inconclusive means no clear call, values can overlap the other calls
HSF-1 act: increases HSF-1 driven luciferase reporter signal; NIH3T3-HGL HSF-1 luciferase reporter, MG132, 8 h; 100% = twice DMSO control signal; activation, % at 9 µM; 300,000 compounds, 1.7% hits; AID 504408;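 active means mean replicate activation of at least 50% with a set share of replicates each reaching 50%; inconclusive means only one of those two conditions met; inactive means mean below 50% and too few replicates reaching it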
esBAF inh: inhibitors of esBAF chromatin remodeling in mouse ES cells | Bmi1-luciferase knock-in reporter, 24 h; 100% = twice the neutral-well signal | reporter increase, % at 12.5 µM | 350,000 compounds, 2% hits; in the data active means activation above about 40%; inconclusive means no clear call, values can overlap the other calls;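 further: a rise in the Bmi1 reporter signal indicates esBAF inhibition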
Hits are given with their value; i = inactive; ? = inconclusive; nt = no result shown. Most compounds without a hit are left out; they make up all but 4.3% or so of the library.

SMILES | HSF1 inhib | MITF act | SMARCA2 act | Wnt bcat act | HSF-1 act | esBAF inh
CCOC(=O)c1sc(NC(C)=O)nc1C | i | i | i | i | i | i
OCCc1ccc(NCCc2cccs2)cc1 | nt | nt | i | i | nt | 54
C[C@H](CO)N1C[C@H](C)[C@H](CN(C)S(=O)(=O)c2ccc(Cl)cc2)Oc2c(NS(=O)(=O)c3cn(C)cn3)cccc2C1=O | nt | nt | nt | nt | nt | i
COc1ccccc1N/C=C/c1onc(C)c1[N+](=O)[O-] | i | i | i | i | i | nt
COc1cccc(C2c3c(oc4ccccc4c3=O)C(=O)N2CCCN(C)C)c1OC (centres undefined) | i | i | i | nt | 66 | nt
Cc1cccc(S(=O)(=O)N[C@H]2CC[C@H](CCNC(=O)CCN3CCCCC3)O[C@H]2CO)c1 | nt | nt | nt | nt | nt | i
COc1ccc(-c2csc(NC(=O)CC(C)C)n2)cc1 | i | i | i | 53 | i | nt
CC1(c2ccccc2)CC2CC(c3ccccc3)N1O2 (centres undefined) | i | i | i | i | 124 | i
C=CCNc1nc(N)c([N+](=O)[O-])c(Nc2ccccc2OC)n1 | i | i | i | i | i | i
CCOC(=O)c1sc(NC(=O)c2ccc(C)o2)nc1C | i | i | i | nt | i | 62.3
CS(=O)(=O)Nc1ccc2c(c1)[C@H]1C[C@@H](CC(=O)N3CCCCC3)O[C@@H](CO)[C@H]1O2 | nt | nt | nt | nt | nt | i
COc1ccc(-n2nc(C)cc2N)cc1 | ? | i | i | i | i | nt
CCCCSc1nnc(-c2ccc(NC(C)=O)cc2)n1C | i | i | i | nt | i | nt
Cc1cccc(Nc2nc(N)c([N+](=O)[O-])c(NCc3ccco3)n2)c1 | i | i | i | i | i | i
C[C@H]1CN([C@@H](C)CO)S(=O)(=O)c2ccc(C3=CCCC3)cc2O[C@@H]1CN(C)C(=O)c1cnccn1 | nt | nt | nt | nt | nt | i
C[C@@H]1CN([C@@H](C)CO)C(=O)c2cc(NC(=O)CCN3CCOCC3)ccc2O[C@@H]1CN(C)C(=O)NC1CCCCC1 | nt | nt | nt | nt | nt | i
O=C(Cc1ccccn1)N[C@@H]1C=C[C@H](CC(=O)N2CCCCC2)O[C@H]1CO | nt | nt | nt | nt | nt | i
CCCn1c(NCc2ccc(N(C)C)cc2)nc2ccccc21 | i | i | i | i | i | i
COc1cc(/C=N/NC(=O)CC2(C)OCCCO2)ccc1OCc1ccccc1 | i | i | i | nt | i | 42.4
O=C(N/N=C\c1cn(-c2ccccc2)nc1-c1ccccc1)c1ccc2c(c1)OCO2 | i | i | i | i | i | 43.7
Cc1ccc(-c2cc(-c3cccc(F)c3)n[nH]2)c(O)c1 | i | i | i | nt | i | 55.7
COc1ccccc1CNC(=O)C[C@H]1CC[C@H]2[C@@H](COC[C@H](O)CN2C(=O)Nc2ccc(C(F)(F)F)cc2)O1 | nt | nt | nt | nt | nt | i
COc1ccc(/C=C(\C#N)C(=O)Nc2cc(C)c(Cl)cc2OC)cc1O | -63.5 | i | i | i | i | nt
CCN1CCN(Cc2ccccc2NC(=O)Nc2ccc(C)cc2)CC1 | i | i | i | nt | i | 43
O=[N+]([O-])c1ccc(-c2ccc(/C=N/Nc3nc(N4CCCCC4)nc(N4CCCCC4)n3)o2)cc1 | i | i | i | i | i | nt
SMILES | HSF1 inhib | MITF act | SMARCA2 act | Wnt bcat act | HSF-1 act | esBAF inh
COc1ccc(NC(=O)N(C)C[C@H]2OCc3cn(nn3)CCCC(=O)N([C@@H](C)CO)C[C@H]2C)cc1 | nt | nt | nt | nt | nt | i
C[C@@H](NC(=O)C[C@H]1C[C@H]2c3cc(NC(=O)C4CCC4)ccc3O[C@H]2[C@@H](CO)O1)c1ccccc1 | nt | nt | nt | nt | nt | i
Cc1ccccc1NC(=O)Nc1ccccc1C(=O)NCc1ccccc1 | i | i | i | i | i | i
C[C@@H]1CN([C@H](C)CO)C(=O)c2cccc(NS(=O)(=O)c3ccc(F)cc3)c2O[C@H]1CN(C)CC1CCCCC1 | nt | nt | nt | nt | nt | i
O=C(N[C@@H]1CC[C@H](CCNS(=O)(=O)c2ccc(Cl)cc2)O[C@H]1CO)c1cccnc1 | nt | nt | nt | nt | nt | i
CCOC(=O)c1cnn2c(C)cc(-c3ccccc3)nc12 | i | nt | 7.9 | 43 | i | nt
Cc1cccc(C)c1OCC(=O)Nc1ccc2c(c1)OCCO2 | i | i | i | i | i | 43.0
O=C(Nc1cccc(O)c1)c1ccc(S(=O)(=O)N2CCCCCC2)cc1 | i | i | i | i | 75 | i
CCOC(=O)CSc1nc2c(sc(=S)n2Cc2ccco2)c(=O)n1-c1ccc(F)cc1 | i | i | i | nt | 80 | i
CCC(C(=O)Nc1nc(C)c(C)s1)c1ccccc1 (centres undefined) | i | nt | i | i | i | i
Cc1ccc(OCCSc2ncnc3nc[nH]c23)cc1 | i | 90 | i | nt | i | nt
CO[C@@H]1CN(C)C(=O)c2cc(NC(=O)C3CC3)ccc2OC[C@@H](C)N(Cc2ccc(F)cc2)C[C@H]1C | nt | nt | nt | nt | nt | i
Cc1ccsc1C(=O)NCCc1nnc2ccccn12 | i | i | 7.8 | i | i | 56
Cc1cc(C(=O)Nc2cccc3c2O[C@@H](CN(C)Cc2ccc(Oc4ccccc4)cc2)[C@H](C)CN([C@H](C)CO)C3=O)n(C)n1 | nt | nt | nt | nt | nt | i
Cc1noc(C)c1S(=O)(=O)Nc1ccc2c(c1)CC(=O)N([C@H](C)CO)C[C@H](C)[C@@H](CN(C)S(=O)(=O)c1ccccc1)O2 | nt | nt | nt | nt | nt | i
O=C1NC(=Nc2ccccc2Cl)S/C1=C\c1ccc(C(=O)O)cc1 | i | nt | i | i | i | i
O=C(Nc1cccc(Cl)c1)Nc1ccc2nccnc2c1 | i | 111.6 | i | i | i | 96.9
Cc1cccn2c(=O)nc(SCC(=O)N3N=C(c4cccs4)CC3c3ccc(F)cc3)nc12 (centres undefined) | i | i | i | i | 95 | i
C[C@@H]1CCCCO[C@@H](CN(C)S(=O)(=O)c2ccccc2)[C@H](C)CN([C@@H](C)CO)C(=O)c2cc(NS(=O)(=O)c3ccc(Cl)cc3)ccc2O1 | nt | nt | nt | nt | nt | i
Cc1ccc(S(=O)(=O)N2CCC(C(=O)Nc3nnc(-c4ccco4)s3)CC2)cc1 | i | i | i | i | i | i
c1ccc(Cn2ccc(-c3cnc(-c4ccccc4)s3)n2)cc1 | i | i | i | nt | 74 | nt
O=C(NC1=NCCS1)Nc1ccccc1 | i | i | i | 42.4 | i | nt
